In PubChem BioAssay (Tox21):
Inconclusive results are not listed. The source made the active and inactive calls. Unless noted, the call rests on the fitted dose curve; in most records, active means well fitted curve in the direction sought with a large enough effect in the repeat runs; inconclusive means weak or mixed curves; inactive means no such curve, though single readings can be large; an effect the other way counts as inactive or inconclusive.

Experiments:
[1] = qHTS assay for small molecules that induce genotoxicity in human embryonic kidney cells expressing luciferase-tagged ATAD5 (AID 651632); further: nearly all actives have a fitted effect of over 15% in size
Summary of the method: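 Concentration-response screen for ATAD5 upregulation in HEK293T luciferase reporter cells; 16 hr treatment at 37C, then luminescence after 30 min with Amplite at room temperature.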

[2] = qHTS assay for small molecule agonists of the p53 signaling pathway - cell viability (AID 651633; calls by dose curve;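 further: p53RE-bla HCT reporter cells with a stable beta-lactamase p53 reporter; series mostly up to about 83 µM; nearly all actives have a fitted effect of over 30% in size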)
Summary of the method: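 Viability counter-read: CellTiter-Glo luminescence (30 min, room temperature) in the same p53RE-bla plates. These plates had been exposed to compounds for 16 h at 37 C.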

[3] = qHTS assay for small molecules that induce genotoxicity in human embryonic kidney cells expressing luciferase-tagged ATAD5 - cell viability (AID 651634; calls by dose curve; further: nearly all actives have a fitted effect of over 25% in size)
Summary of the method: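 15.5 hr compound or vehicle exposure of HEK293T cells expressing luciferase-tagged ATAD5 at 37C; live-cell protease activity is read by fluorescence after 30 min of CellTiter-Fluor.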

[4] = qHTS assay for small molecule disruptors of the mitochondrial membrane potential - cell viability (AID 720634; calls by dose curve;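 further: human HepG2 liver cancer cells; series mostly up to about 83 µM; nearly all actives have a fitted effect of over 20% in size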)
Summary of the method: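 In this qHTS format, HepG2 cells plated overnight were pinned with compound, incubated 1 hr, and assayed for ATP luminescence with CellTiter-Glo after m-MPI dye addition.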

[5] = qHTS assay to test for compound auto fluorescence at 590 nm (red) in HepG2 cells (AID 720674)
Summary of the method: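 1 hr compound incubation on HepG2 cells, 37 C, 5% CO2; plate read ex 540 nm / em 590 nm; intensities reported as Rose Bengal sodium equivalents.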

[6] = qHTS assay to test for compound auto fluorescence at 535 nm (green) in HepG2 cells (AID 720675)
[7] = qHTS assay to test for compound auto fluorescence at 460 nm (blue) in HEK293 cells (AID 720678)
Summary of the method: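 HEK293, 2,000 cells/well, 10% dialyzed FBS; attach 4-5 hr 37C; pin compound or DMSO; o/n 37C/5% CO2; fluorescence 405/460 nm; triamterene-equivalent units.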

[8] = qHTS assay to test for compound auto fluorescence at 460 nm (blue) in HEK293 cell free culture (AID 720681)
Summary of the method: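 Blue fluorescence (Ex 405/Em 460 nm, triamterene-equivalent) was read immediately after pin transfer of compound or DMSO into medium (DMEM, 10% FBS) without cells.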

[9] = qHTS assay to test for compound auto fluorescence at 535 nm (green) in HEK293 cell free culture (AID 720682)
Summary of the method: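 Compounds were pin-transferred into cell-free DMEM with 10% FBS, and green fluorescence was read at excitation 485 nm and emission 535 nm. Intensities were expressed as fluorescein-equivalent values.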

[10] = qHTS assay to test for compound auto fluorescence at 590 nm (red) in HEK293 cell free culture (AID 720683)
Summary of the method: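 Red-channel autofluorescence of compounds in culture medium (DMEM, 10% FBS), no cells, measured at 540/590 nm. Rose Bengal sodium is the reference fluorophore for equivalence.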

[11] = qHTS assay to test for compound auto fluorescence at 590 nm (red) in HepG2 cell free culture (AID 720684)
Summary of the method: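 No cells present: MEM + 10% FBS only. Compound pinned in, red label read (540/590 nm). Activity = fluorescence equivalent to Rose Bengal sodium.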

[12] = qHTS assay to test for compound auto fluorescence at 460 nm (blue) in HepG2 cell free culture (AID 720685)
Summary of the method: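 Cell-free plates of MEM plus 10% FBS received 23 nL compound or DMSO vehicle; blue-channel (405/460 nm) intensity scored against triamterene as reference fluorophore.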

[13] = qHTS assay to test for compound auto fluorescence at 460 nm (blue) in HepG2 cells (AID 720687)
Summary of the method: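 Blue-channel autofluorescence (Ex/Em 405/460 nm, triamterene-equivalent) was measured after 1 hr compound exposure at 37 C, 5% CO2. Cells were HepG2, plated overnight at 37 C in MEM plus 10% FBS.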

[14] = qHTS assay to test for compound auto fluorescence at 590 nm (red) in HEK293 cells (AID 720679)
Summary of the method: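 Intensity at 540nm excitation and 590nm emission is reported as Rose Bengal sodium-equivalent autofluorescence. Measurements followed overnight exposure (37C, 5% CO2) of HEK293 cells, 2,000 per well, to 23 nL compound.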

[15] = qHTS assay to test for compound auto fluorescence at 535 nm (green) in HEK293 cells (AID 720680)
[16] = qHTS assay to test for compound auto fluorescence at 535 nm (green) in HepG2 cell free culture (AID 720686)
[17] = qHTS assay for small molecule disruptors of the mitochondrial membrane potential (AID 720635)
Summary of the method: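 Mitochondrial membrane potential tracked with Mito-MPS dye, red aggregates (ex 540/em 590 nm) against green monomers (ex 490/em 535 nm). Compound treatment 1 hr at 37C, dye 30 min in HepG2.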

[18] = biological target: Glucocorticoid receptor (Homo sapiens) (UniProt P04150); assay: qHTS assay to identify small molecule agonists of the glucocorticoid receptor (GR) signaling pathway (AID 720691; active means well fitted activation curve with a large enough effect in the signal ratio in the repeat runs, not every such curve was filed as active; the % refers to the signal ratio)
Glucocorticoid receptor (Homo sapiens), sequence (P04150 whole entry, looked up): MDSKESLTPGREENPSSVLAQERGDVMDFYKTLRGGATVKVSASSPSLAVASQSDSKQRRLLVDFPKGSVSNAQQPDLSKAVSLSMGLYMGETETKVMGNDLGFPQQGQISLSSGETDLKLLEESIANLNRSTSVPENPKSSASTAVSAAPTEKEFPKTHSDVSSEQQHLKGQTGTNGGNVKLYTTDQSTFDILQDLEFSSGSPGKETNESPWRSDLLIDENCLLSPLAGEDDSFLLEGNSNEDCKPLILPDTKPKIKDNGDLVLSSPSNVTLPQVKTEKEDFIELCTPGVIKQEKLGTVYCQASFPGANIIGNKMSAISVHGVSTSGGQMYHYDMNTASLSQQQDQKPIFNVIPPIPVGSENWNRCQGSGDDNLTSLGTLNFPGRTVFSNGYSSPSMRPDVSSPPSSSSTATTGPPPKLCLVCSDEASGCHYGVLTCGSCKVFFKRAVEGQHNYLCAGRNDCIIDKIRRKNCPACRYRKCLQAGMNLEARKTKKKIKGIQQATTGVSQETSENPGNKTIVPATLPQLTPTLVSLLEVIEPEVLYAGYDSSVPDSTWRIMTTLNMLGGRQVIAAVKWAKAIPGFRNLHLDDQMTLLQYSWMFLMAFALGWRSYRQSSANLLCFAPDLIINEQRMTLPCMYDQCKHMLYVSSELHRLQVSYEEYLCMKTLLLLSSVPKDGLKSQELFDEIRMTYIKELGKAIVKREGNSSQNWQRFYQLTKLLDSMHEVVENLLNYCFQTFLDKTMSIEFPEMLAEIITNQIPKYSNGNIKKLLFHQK
Summary of the method: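 Measures GR pathway activation through a GRE-beta-lactamase reporter stably integrated in HeLa cells, with 18 h compound treatment at 37 C and fluorescence detection using a FRET substrate.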

[19] = biological target: Glucocorticoid receptor (Homo sapiens) (UniProt P04150); assay: qHTS assay to identify small molecule antagonists of the glucocorticoid receptor (GR) signaling pathway (AID 720692; active means well fitted inhibition curve with a large enough effect in the signal ratio in the repeat runs, not every such curve was filed as active; the % refers to the signal ratio)
Summary of the method: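 Tox21 10K library screened in concentration-response for blockade of dexamethasone (5 nM final)-induced GRE-bla reporter activity in HeLa cells; 18 h treatment, fluorescence read.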
On the % scale 0 is the no-effect control and ±100 the full control effect.

CC(CC(=O)O)CC(C)(C)C (stereo not given)
inactive: outcome [1] | outcome [2] | Potency [3] | outcome [4] | outcome [5] | outcome [6] | outcome [7] | outcome [8] | outcome [9] | outcome [10] | outcome [11] | outcome [12] | outcome [13]

O=C(O)Cc1cccc(-c2cc(CCCCCCc3ccc(O[C@H]4O[C@H](CO)[C@@H](O)[C@H](O)[C@@H]4O)c(-c4cccc(CC(=O)O)c4)c3)ccc2O[C@H]2O[C@H](CO)[C@@H](O)[C@H](O)[C@@H]2O)c1
inactive: outcome [1] | outcome [2] | Potency [3] | outcome [4] | outcome [5] | outcome [6] | outcome [14] | outcome [15] | outcome [8] | outcome [9] | outcome [10] | outcome [11] | outcome [12] | outcome [16] | outcome [13]

CCCO
inactive: outcome [1] | outcome [2] | outcome [4] | Potency [17] | outcome [5] | outcome [6] | outcome [7] | outcome [14] | outcome [15] | outcome [8] | outcome [9] | outcome [10] | outcome [11] | outcome [12] | outcome [16] | outcome [13] | Potency [18] | outcome [19]

CCCCC(CC)C(=O)OC(C)C (stereo not given)
inactive: outcome [1] | outcome [2] | Potency [3] | outcome [4] | outcome [5] | outcome [6] | outcome [7] | outcome [15] | outcome [8] | outcome [9] | outcome [10] | outcome [11] | outcome [12] | outcome [13] | Potency [18] | outcome [19]

Cc1nc2ccccc2c(=O)o1
inactive: outcome [1] | outcome [2] | Potency [3] | outcome [4] | outcome [5] | outcome [14] | outcome [15] | outcome [8] | outcome [9] | outcome [10] | outcome [11] | outcome [12] | outcome [16] | outcome [13]

CCCCCCCCCOCC1CO1 (stereo not given)
inactive: outcome [1] | outcome [2] | outcome [4] | Potency [17] | outcome [5] | outcome [6] | outcome [14] | outcome [15] | outcome [8] | outcome [9] | outcome [10] | outcome [11] | outcome [12] | outcome [16] | outcome [13] | Potency [18] | outcome [19]

CCCCC(CC)COC(=O)c1ccccc1 (stereo not given)
inactive: outcome [1] | outcome [2] | Potency [3] | outcome [5] | outcome [6] | outcome [7] | outcome [15] | outcome [8] | outcome [9] | outcome [10] | outcome [11] | outcome [12] | outcome [16] | outcome [13] | Potency [18] | outcome [19]

N#CCCOCCOCCC#N
inactive: outcome [1] | outcome [2] | Potency [3] | outcome [4] | outcome [5] | outcome [6] | outcome [14] | outcome [8] | outcome [9] | outcome [10] | outcome [11] | outcome [12] | outcome [16] | outcome [13] | Potency [18] | outcome [19]

C=CCCCCCCCCCCC
inactive: activation [1] 1.83% [at 8.08 µM] | activity change, negative = cytotoxicity [2] 6.07% [at 8.08 µM] | activity, negative = cytotoxicity [3] -5.67% [at 8.08 µM] | activity change, negative = cytotoxicity [4] 9.56% [at 8.08 µM] | fluorescence, relative to Rose Bengal [5] 0.0415% [at 3.72 µM] | fluorescence, % of fluorescein control [6] 0.103% [at 3.72 µM] | fluorescence, % of fluorescent control [14] -0.0532% [at 3.72 µM] | fluorescence, % of fluorescein [15] 0.0165% [at 3.72 µM] | fluorescence, % of fluorescent control [8] -0.158% [at 3.72 µM] | activity change [9] 0.0052% [at 3.72 µM] | fluorescence, % of fluorescent control [10] -0.0144% [at 3.72 µM] | fluorescence, % of Rose Bengal [11] 0.0242% [at 3.72 µM] | fluorescence, % of fluorescent control [12] 0.0228% [at 3.72 µM] | fluorescence, % of fluorescein control [16] 0.0296% [at 3.72 µM] | fluorescence, % of fluorescent control [13] -0.017% [at 3.72 µM] | activation [18] -0.645% [at 6.9 µM] | activity change, negative = inhibition [19] -6.37% [at 7.04 µM]

CC(C)=CC(C)(C)C
inactive: outcome [1] | outcome [2] | Potency [3] | outcome [4] | outcome [5] | outcome [6] | outcome [7] | outcome [8] | outcome [9] | outcome [10] | outcome [11] | outcome [13] | Potency [18]

CCOC(=O)CCCCCCCCC(=O)OCC
inactive: outcome [1] | outcome [2] | Potency [3] | outcome [5] | outcome [6] | outcome [7] | outcome [14] | outcome [8] | outcome [9] | outcome [10] | outcome [11] | outcome [12] | outcome [16] | outcome [13]

C=CCOC(=O)c1ccc(C(=O)OCC=C)c(C(=O)OCC=C)c1
inactive: outcome [1] | outcome [2] | Potency [3] | Potency [17] | outcome [5] | outcome [6] | outcome [7] | outcome [14] | outcome [15] | outcome [8] | outcome [9] | outcome [10] | outcome [11] | outcome [12] | outcome [16] | outcome [13] | Potency [18]

CC(C)(C)NCCO
inactive: outcome [1] | outcome [2] | Potency [3] | outcome [4] | outcome [5] | outcome [7] | outcome [14] | outcome [15] | outcome [8] | outcome [9] | outcome [10] | outcome [11] | outcome [16] | outcome [13] | Potency [18] | outcome [19]

CC(C)(CO)[C@@H](O)C(=O)NCCCO
inactive: outcome [1] | outcome [2] | outcome [4] | Potency [17] | outcome [5] | outcome [6] | outcome [14] | outcome [8] | outcome [9] | outcome [10] | outcome [11] | outcome [16] | outcome [13]
